The record followed here is PubChem BioAssay (EPA / NIEHS).

Settings in all cases: mRNA level, 48 h; actives raise or lower the signal
Read-out in assay [1]: Early growth response protein 1 (EGR1) transcription factor, EGR1 (gene 1958)
Put plainly: LTEA_HepaRG_EGR1: Life Technologies and Expression Analysis (LTEA) Assay for Early growth response protein 1 (EGR1) transcription factor using HepaRG (AID 2283490). The method, boiled down: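 Read-out is EGR1 mRNA level by qRT-PCR, normalized to three housekeeping genes and analysed for gain or loss of signal against 0.5% DMSO. Source cells: human HepaRG, treated 48 h at up to 100 uM in half-log dilutions.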

Read-out in assay [2]: Ezrin (EZR), EZR (gene 7430)
The experiment in a line: LTEA_HepaRG_EZR: Life Technologies and Expression Analysis (LTEA) Assay for Ezrin (EZR) using HepaRG (AID 2283491). The method, boiled down:
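HepaRG, 48 h chemical exposure, 8-pt half-log series from 100 uM, 0.5% DMSO vehicle, duplicates. Read-out: EZR mRNA by TaqMan qRT-PCR (Fluidigm array), housekeeping-normalized; bidirectional curve fit vs DMSO baseline.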

Read-out in assay [3]: Cytochrome P450 3A7 (Homo sapiens) (UniProt P24462)
Put plainly: LTEA_HepaRG_CYP3A7: Life Technologies and Expression Analysis (LTEA) Assay for CYP3A7 using HepaRG (AID 2283492). In outline:
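Differentiated HepaRG cells in serum-free induction medium exposed 48 h in duplicate to 8-point half-log series from 100 uM top in 0.5% DMSO. CYP3A7 mRNA by qRT-PCR, normalized to ACTB/GAPDH/POLR2A, bidirectional fit versus DMSO.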

Read-out in assay [4]: CYP3A5 (gene 1577)
The experiment in a line: LTEA_HepaRG_CYP3A5: Life Technologies and Expression Analysis (LTEA) Assay for CYP3A5 using HepaRG (AID 2283493). In outline:
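HepaRG plated 48 h, switched to serum-free induction medium, chemicals added 48 h (max 100 uM, half-log, 0.5% DMSO). RNA isolated; CYP3A5 by TaqMan qRT-PCR. Gain/loss vs DMSO.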

Read-out in assay [5]: Fatty Acid-Binding Protein 1 (FABP1), FABP1 (gene 2168)
Put plainly: LTEA_HepaRG_FABP1: Life Technologies and Expression Analysis (LTEA) Assay for Fatty Acid-Binding Protein 1 (FABP1) using HepaRG (AID 2283494). In outline:
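HepaRG, 48 h post-plating switched to serum-free induction medium, then dosed 48 h (duplicate, 8 pts, ≤100 uM, 0.5% DMSO). RNA → Fluidigm TaqMan qRT-PCR, FABP1 normed to ACTB/GAPDH/POLR2A. Bidirectional curve fit vs DMSO.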

Read-out in assay [6]: Glutathione S-Transferase (GSTA2), GSTA2 (gene 2939)
The experiment in a line: LTEA_HepaRG_GSTA2: Life Technologies and Expression Analysis (LTEA) Assay for Glutathione S-Transferase (GSTA2) using HepaRG (AID 2283497). In outline:
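HepaRG, 48 h dosing, 8-pt half-log CRC from 100 uM, 0.5% DMSO vehicle, n=2; RNA → Fluidigm TaqMan qRT-PCR; GSTA2 vs ACTB/GAPDH/POLR2A; gain/loss fit vs DMSO.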

Read-out in assay [7]: Glutamate-cysteine ligase catalytic (GCLC), GCLC (gene 2729)
Put plainly: LTEA_HepaRG_GCLC: Life Technologies and Expression Analysis (LTEA) Assay for Glutamate-cysteine ligase catalytic (GCLC) using HepaRG (AID 2283498). The method, boiled down:
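Read-out is GCLC transcript level by Fluidigm-based TaqMan qRT-PCR, normalized to three housekeeping genes and fitted in both directions relative to 0.5% DMSO. Human HepaRG cells received chemicals for 48 h, up to 100 uM.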

Read-out in assay [8]: growth arrest and DNA damage 45 (GADD45G), GADD45G (gene 10912)
The experiment in a line: LTEA_HepaRG_GADD45G: Life Technologies and Expression Analysis (LTEA) Assay for growth arrest and DNA damage 45 (GADD45G) using HepaRG (AID 2283499). The method, boiled down: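 Differentiated human HepaRG cells, 48 h post-plating, exposed 48 h in serum-free induction medium to 8 half-log concentrations (top 100 uM, 0.5% DMSO) in duplicate. GADD45G mRNA measured by Fluidigm TaqMan qRT-PCR, normalized to ACTB, GAPDH, POLR2A; bidirectional fit versus DMSO.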

Read-out in assay [9]: Glutamate-cysteine ligase regulatory (GCLM), GCLM (gene 2730)
Put plainly: LTEA_HepaRG_GCLM: Life Technologies and Expression Analysis (LTEA) Assay for Glutamate-cysteine ligase regulatory (GCLM) using HepaRG (AID 2283500). The method, boiled down: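 Cells were plated, cultured 48 h, switched to serum-free induction medium, then dosed in duplicate for 48 h at eight half-log concentrations up to 100 uM. RNA was then profiled by qRT-PCR; gain or loss versus DMSO was fitted.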

Read-out in assay [10]: Glutathione S-transferase M3 (GSTM3), GSTM3 (gene 2947)
The experiment in a line: LTEA_HepaRG_GSTM3: Life Technologies and Expression Analysis (LTEA) Assay for Glutathione S-transferase M3 (GSTM3) using HepaRG (AID 2283501). In outline: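 Differentiated human HepaRG cells were exposed in duplicate for 48 h in serum-free induction medium, 8 points from 100 uM top in half-log steps, 0.5% DMSO. GSTM3 mRNA was measured by TaqMan qRT-PCR, normalized to ACTB, GAPDH and POLR2A; bidirectional fit versus DMSO.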

Read-out in assay [11]: Heat shock 70 kDa protein 1 (HSPA1A), gene 3303
Put plainly: LTEA_HepaRG_HSPA1A: Life Technologies and Expression Analysis (LTEA) Assay for Heat shock 70 kDa protein 1 (HSPA1A) using HepaRG (AID 2283502). In outline:
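Readout is HSPA1A transcript level by microfluidic qRT-PCR, normalized to three housekeeping genes and analysed for gain or loss of signal relative to 0.5% DMSO. Human HepaRG cultures received test chemicals for 48 h at up to 100 uM.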

Read-out in assay [12]: Hypoxia-inducible factor 1-alpha (Homo sapiens) (UniProt Q16665)
Put plainly: LTEA_HepaRG_HIF1A: Life Technologies and Expression Analysis (LTEA) Assay for Hypoxia-inducible factor 1 (HIF1A) Trancription factor using HepaRG (AID 2283503). The method, boiled down: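 Differentiated HepaRG cells in serum-free induction medium exposed 48 h, in duplicate, to 8-point half-log series from 100 uM in 0.5% DMSO. HIF1A mRNA measured by TaqMan qRT-PCR, normalized to ACTB/GAPDH/POLR2A, fitted bidirectionally versus DMSO.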

Read-out in assay [13]: 3-Hydroxy-3-Methylglutaryl-CoA Synthase 2 (HMGCS2), HMGCS2 (gene 3158)
Put plainly: LTEA_HepaRG_HMGCS2: Life Technologies and Expression Analysis (LTEA) Assay for 3-Hydroxy-3-Methylglutaryl-CoA Synthase 2 (HMGCS2) using HepaRG (AID 2283504). In outline:
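Human HepaRG cells in serum-free induction medium were exposed in duplicate for 48 h to 8-point half-log series from 100 uM top in 0.5% DMSO. HMGCS2 mRNA measured by TaqMan qRT-PCR, normalised to ACTB, GAPDH, POLR2A; bidirectional fit versus DMSO.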

Read-out in assay [14]: HGF (gene 3082)
The experiment in a line: LTEA_HepaRG_HGF: Life Technologies and Expression Analysis (LTEA) Assay for Hepatocyte Growth Facto (HGF) using HepaRG (AID 2283505). In outline:
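Differentiated HepaRG cells in serum-free induction medium exposed 48 h in duplicate, 8 half-log concentrations from 100 uM in 0.5% DMSO. HGF mRNA by qRT-PCR, normalised to ACTB, GAPDH, POLR2A; bidirectional fitting.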

Read-out in assay [15]: Insulin Like Growth Factor 1 (IGF1), IGF1 (gene 3479)
Put plainly: LTEA_HepaRG_IGF1: Life Technologies and Expression Analysis (LTEA) Assay for Insulin Like Growth Factor 1 (IGF1) using HepaRG (AID 2283506). The method, boiled down:
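HepaRG, plated 48 h, then switched to serum-free induction media; test chemical 8-pt half-log from 100 uM (0.5% DMSO), duplicate, 48 h. Lysis in RLT, TaqMan qRT-PCR, norm. ACTB/GAPDH/POLR2A. Bidirectional fit vs DMSO.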

Read-out in assay [16]: Intercellular Adhesion Molecule 1 (ICAM1), ICAM1 (gene 3383)
Put plainly: LTEA_HepaRG_ICAM1: Life Technologies and Expression Analysis (LTEA) Assay for Intercellular Adhesion Molecule 1 (ICAM1) using HepaRG (AID 2283507). The method, boiled down: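 Differentiated human HepaRG cells in serum-free induction medium exposed 48 h in duplicate to 8 half-log concentrations (top 100 uM, 0.5% DMSO). ICAM1 mRNA quantified by TaqMan qRT-PCR, normalized to ACTB, GAPDH and POLR2A; bidirectional fitting versus DMSO.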

Read-out in assay [17]: Insulin-like growth factor-binding protein 1 (IGFBP1), IGFBP1 (gene 3484)
Put plainly: LTEA_HepaRG_IGFBP1: Life Technologies and Expression Analysis (LTEA) Assay for Insulin-like growth factor-binding protein 1 (IGFBP1) using HepaRG (AID 2283508). The method, boiled down: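 HepaRG cells, plated 48 h then switched to serum-free induction medium, exposed in duplicate for 48 h to 8-point half-log series from 100 uM in 0.5% DMSO. mRNA measured by qRT-PCR, normalized to ACTB/GAPDH/POLR2A; bidirectional fit versus DMSO.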

Read-out in assay [18]: Interleukin 6 (IL6), IL6 (gene 3569)
The experiment in a line: LTEA_HepaRG_IL6: Life Technologies and Expression Analysis (LTEA) Assay for Interleukin 6 (IL6) using HepaRG (AID 2283509). The method, boiled down:
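HepaRG, ~100,000 cells/well, 48 h pre-culture; serum-free induction medium; cmpd 8-pt half-log from 100 uM, 0.5% DMSO, duplicate, 48 h. Lysis in RLT, TaqMan qRT-PCR; gain or loss vs DMSO.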

Read-out in assay [19]: Cytochrome P450 4A22 (Homo sapiens) (UniProt Q5TCH4)
The experiment in a line: LTEA_HepaRG_CYP4A22: Life Technologies and Expression Analysis (LTEA) Assay for Cytochrome P450 4A22 (CYP4A22) using HepaRG (AID 2283495). In outline: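 Differentiated HepaRG cells in serum-free induction medium exposed 48 h in duplicate to eight half-log concentrations up to 100 uM in 0.5% DMSO. CYP4A22 mRNA quantified by TaqMan qRT-PCR, normalized to ACTB, GAPDH and POLR2A; bidirectional fit versus DMSO.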

Read-out in assay [20]: Cytochrome P450 7A1 (Homo sapiens) (UniProt P22680)
The experiment in a line: LTEA_HepaRG_CYP7A1: Life Technologies and Expression Analysis (LTEA) Assay for Cytochrome P450 7A1 (CYP7A1) using HepaRG (AID 2283496). The method, boiled down:
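HepaRG cells plated 48 h, then switched to serum-free induction medium and exposed in duplicate for 48 h to 8-point half-log series from 100 uM in 0.5% DMSO. CYP7A1 mRNA by qRT-PCR (TaqMan), normalized to ACTB/GAPDH/POLR2A; bidirectional fit versus DMSO.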

The source made the active and inactive calls. Rule for the calls: active = hit-call score of the fitted dose curve at least 0.9, where 1 is the maximum; inactive = score below 0.9.

Cytochrome P450 3A7 (Homo sapiens), sequence (P24462 whole entry, looked up): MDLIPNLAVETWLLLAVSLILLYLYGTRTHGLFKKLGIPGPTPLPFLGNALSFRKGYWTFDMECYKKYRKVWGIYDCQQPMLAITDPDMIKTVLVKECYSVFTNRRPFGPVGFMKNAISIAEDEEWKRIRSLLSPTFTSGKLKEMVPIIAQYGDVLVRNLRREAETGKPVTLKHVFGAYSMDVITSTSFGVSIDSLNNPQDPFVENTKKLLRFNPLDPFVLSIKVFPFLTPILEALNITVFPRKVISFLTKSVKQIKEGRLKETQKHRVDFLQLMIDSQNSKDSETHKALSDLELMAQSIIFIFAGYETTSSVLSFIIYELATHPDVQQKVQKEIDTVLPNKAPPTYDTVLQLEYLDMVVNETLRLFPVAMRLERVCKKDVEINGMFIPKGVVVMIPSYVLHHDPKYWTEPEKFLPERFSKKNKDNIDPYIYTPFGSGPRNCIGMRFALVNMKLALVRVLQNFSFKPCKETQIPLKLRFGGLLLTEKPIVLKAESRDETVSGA
Hypoxia-inducible factor 1-alpha (Homo sapiens), sequence (Q16665 whole entry, looked up): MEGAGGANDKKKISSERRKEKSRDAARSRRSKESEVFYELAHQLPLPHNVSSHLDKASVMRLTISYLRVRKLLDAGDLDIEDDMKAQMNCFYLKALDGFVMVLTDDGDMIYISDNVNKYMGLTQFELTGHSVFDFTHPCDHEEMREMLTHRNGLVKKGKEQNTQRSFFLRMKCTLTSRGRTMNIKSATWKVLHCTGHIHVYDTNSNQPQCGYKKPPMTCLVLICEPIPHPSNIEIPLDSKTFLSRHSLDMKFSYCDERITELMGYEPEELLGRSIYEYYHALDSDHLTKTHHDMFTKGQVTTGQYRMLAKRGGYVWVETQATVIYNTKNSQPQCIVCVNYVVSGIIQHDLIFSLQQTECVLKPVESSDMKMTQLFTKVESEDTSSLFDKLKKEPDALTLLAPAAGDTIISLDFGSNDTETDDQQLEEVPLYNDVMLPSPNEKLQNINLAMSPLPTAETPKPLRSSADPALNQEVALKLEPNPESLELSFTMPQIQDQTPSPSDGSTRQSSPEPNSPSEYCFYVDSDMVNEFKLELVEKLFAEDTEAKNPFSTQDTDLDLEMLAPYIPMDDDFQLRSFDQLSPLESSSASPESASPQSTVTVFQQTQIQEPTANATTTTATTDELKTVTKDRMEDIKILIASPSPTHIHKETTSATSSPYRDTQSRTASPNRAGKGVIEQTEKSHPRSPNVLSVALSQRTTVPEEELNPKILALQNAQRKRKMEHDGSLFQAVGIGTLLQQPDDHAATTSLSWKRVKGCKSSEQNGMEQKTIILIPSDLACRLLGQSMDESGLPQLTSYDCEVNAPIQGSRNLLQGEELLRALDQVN

Take `CCNC(=O)NC(=O)C(C#N)=NOC`: the call in [1], in [2], in assay [3], in assay [4], in assay [5] and in assay [6] was inactive. The result in assay [8], in assay [9], in [10], in assay [11], in assay [12] and in assay [14] was inactive. Also, the result in assay [15], in [16], in assay [17] and in assay [18] was inactive. For the same molecule, the figures for the AC50 in assay [7] and in assay [13] were 9920 nM (active) and 50000 nM (active), respectively.

As to `CCOc1nc(C(Cl)(Cl)Cl)ns1`, the concentration at half-maximal activity (AC50) in assay [1] is 1120 nM (active); in [3], 2430 nM (active); in assay [7], 939 nM (active); in assay [9], 1140 nM (active); in [10], 22900 nM (active); in assay [14], 1210 nM (active). In addition, the AC50 in assay [15] is 965 nM (active); in assay [16], 1380 nM (active); in assay [17], 1010 nM (active); in [18], 15000 nM (active). The outcome in [2], in assay [4], in [5], in [6], in assay [8] and in assay [12] was inactive. Besides, in assay [13], the call was inactive.

For `C=C(C)CN(CC)c1c([N+](=O)[O-])cc(C(F)(F)F)cc1[N+](=O)[O-]`, the molecule was classed as inactive in assay [1], in [2], in assay [3], in assay [4], in assay [19] and in [20]. Also, the outcome in [6], in assay [7], in [8], in assay [9], in assay [10] and in assay [12] was inactive. Besides, the result in assay [13], in [14], in assay [15], in assay [16], in [17] and in [18] was inactive. The AC50 in assay [5] was 50000 nM (active).

Regarding `Clc1nc(Cl)nc(Nc2ccccc2Cl)n1`, the molecule was called inactive in [1], in [2], in assay [3], in assay [4], in [5] and in [19]. In addition, the outcome in [20], in assay [6], in assay [7], in assay [8], in [9] and in assay [10] was inactive. The outcome in [12], in [13], in [14], in assay [15], in assay [16] and in assay [17] was inactive. Moreover, the outcome in assay [18] was inactive.
